Experimental data as given in PubChem BioAssay (EPA / NIEHS).
Several values for one entry are separate records, joined by “and”; a condition that tells them apart may be missing. Equal entries are not always repeated. Some compounds were tested as several samples or in several runs, with calls that do not always agree. Activity calls are given as the source filed them. Rule for the calls: active = hit-call score of the fitted dose curve at least 0.9, where 1 is the maximum; inactive = score below 0.9.

read-out: Monokine induced gamma interferon (MIG), CXCL9 (gene 4283); assay: BSK_3C_MIG: BioMAP Diversity Plus: 3C Assay for Monokine induced gamma interferon (MIG) Biomarker Activity (AID 2283021); settings: primary human endothelial cells (HUVEC); actives raise or lower the signal;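 for AC50: MIG protein level measured by immunoassay in the treated endothelial cultures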
Description: BSK_3C is a cell-based, multiplexed-readout assay that uses umbilical vein endothelium, a human vascular primary cell, with measurements taken at 24 hours after chemical dosing in a 96-well plate.BSK_3C_MIG is an assay component measured in the BSK_3C assay. It measures MIG antibody related to regulation of gene expression using ELISA technology.Data from the assay component BSK_3C_MIG was analyzed into 1 assay endpoint. This assay endpoint, BSK_3C_MIG, was analyzed with bidirectional fitting relative to DMSO as the negative control and baseline of activity. Using a type of binding reporter, gain or loss-of-signal activity can be used to understand changes in the signaling as they relate to the gene CXCL9. Furthermore, this assay endpoint can be referred to as a primary readout, because this assay has produced multiple assay endpoints where this one serves a signaling function. To generalize the intended target to other relatable targets, this assay endpoint is annotated to the cytokine intended target family, where the subfamily is chemotactic factor.
The levels of cell surface (or secreted, indicated by the prefix "s") biomarker endpoints were measured by ELISA. Overt cytotoxicity to cells in confluent adherent cultures (all systems other than the BT system) was assessed by measuring total protein levels using sulforhodamine B (SRB) staining in parallel cultures at the time of biomarker measurements, indicated as SRB endpoints. For proliferation assays for adherent cell types, individual cell types are cultured at sub-confluence and relative cell numbers quantified by SRB staining at time points optimized for each system (48 h: 3C and CASM3C systems; 72 h: BT and HDF3CGF systems; 96 h: SAg system). SRB was performed by staining cells with 0.1% SRB after fixation with 10% TCA and reading wells at 560 nm.Viability and proliferation of PBMC (T cells) was quantified by Alamar Blue reduction for the SAg and BT systems. For PBMC viability (referred to as PBMC Cytotoxicity within the assay endpoint names), cells were plated (75,000/well in a 96-well plate) and then chemical samples added for 1 h before addition of activators, SEB and TSST-1 (20 ng/mL final concentration each). Cells were incubated for 90 h. Then, Alamar Blue (20 uL/well) (Invitrogen, Cat DAL1100) was added for 6 h, and the plates were read with a fluorescence microplate reader at 546/580 nm (excitation/emission). For PBMC proliferation, cells were plated and activated as above but incubated for only 16 h prior to addition of Alamar Blue. Plates were read after 6 h.

Row | SMILES | outcome | AC50
1 | CC1(C)[C@H](C=C(Cl)Cl)[C@H]1C(=O)OCc1cccc(Oc2ccccc2)c1 | inactive | 
2 | OCC(F)(OC(F)(F)C(F)(OC(F)(F)C(F)(F)C(F)(F)F)C(F)(F)F)C(F)(F)F (stereo not given) | inactive | 3.71 µM (active)
3 | CCCCCCCC1CCCC1=O (stereo not given) | inactive | 
4 | C=C(C)C(=O)OCCC(F)(F)C(F)(F)C(F)(F)C(F)(F)C(F)(F)C(F)(F)C(F)(F)C(F)(F)F | inactive | 
5 | CCn1cc(C(=O)O)c(=O)c2ccc(C)nc21 | inactive | 
6 | CC(C)CCCC(C)(C)O | inactive | 
7 | C#C[C@]1(O)CC[C@H]2[C@@H]3CCc4cc(O)ccc4[C@H]3CC[C@@]21C | inactive | 
8 | COc1ccccc1NC(=O)CC(C)=O | inactive | 
9 | c1ccc2c(c1)-c1ccc3ccc4cccc5cc-2c1c3c45 | inactive | 
10 | Nc1ccc(N)c([N+](=O)[O-])c1 | inactive | 
11 | c1ccc(Sc2ccccc2)cc1 | inactive | 
12 | CC(=O)c1ccc(C)cc1 | inactive | 
13 | CCCCN(CCO)CCO | inactive | 
14 | CC(=O)OCC=C(C)CCC=C(C)CCC=C(C)C | inactive | 
15 | O=C1OC2(c3ccc(O)cc3Oc3cc(O)ccc32)c2ccccc21 | inactive | 
16 | CC/C(=C(\c1ccccc1)c1ccc(OCCN(C)C)cc1)c1ccccc1 |  | 10.4 µM (active) and 9.73 µM (active)
17 | CCOC(=O)C=Cc1ccccc1 | inactive | 
18 | C=C(C)C(N)=O | inactive | 
19 | CCCCOCCOCCO | inactive | 
20 | OCCN1CCOCC1 | inactive | 

Row | SMILES | outcome | AC50
21 | CCOC(=O)CCCCCCCCC(=O)OCC | inactive | 
22 | CC(=O)CCC=C(C)CCC=C(C)C | inactive | 
23 | C=C1CC/C=C(\C)CC[C@@H]2[C@@H]1CC2(C)C |  | 36.6 µM (active)
24 | CCCCCCCCCC(=O)OCC | inactive | 
25 | O=C(O)C(F)(F)C(F)(F)C(F)(F)C(F)(F)C(F)(F)C(F)(F)C(F)(F)C(F)F | inactive | 
26 | O=C(c1ccc(OCCN2CCCCC2)cc1)c1c(-c2ccc(O)cc2)sc2cc(O)ccc12 |  | 36.1 µM (active)
27 | CC(=O)OC(C)(C)C1CC=C(C)CC1 (stereo not given) | inactive | 
28 | NC(=O)c1c(Cl)cccc1Cl | inactive | 
29 | CC(C)(CO)CO | inactive | 
30 | COC(=O)c1ccc(C(=O)OC)cc1 | inactive | 
31 | O=C(O)C(F)(F)OC(F)(F)C(F)(F)OC(F)(F)C(F)(F)C(F)(F)C(F)(F)F | inactive | 
32 | CC(C)Cc1ccc(C(C)C(=O)O)cc1 (stereo not given) | inactive | 
33 | CC(C)(C)c1cccc(O)c1 | inactive | 
34 | C[C@]12CC[C@@H]3c4ccc(O)cc4CC[C@H]3[C@@H]1CC[C@@H]2O | inactive | 
35 | CC=CC(=O)C1=C(C)C=CCC1(C)C | inactive | 
36 | CCC(=O)OCC=Cc1ccccc1 | inactive | 
37 | O=S1(=O)CC(Cl)(Cl)C(Cl)(Cl)C1 |  | 1.34 µM (active)
38 | O=S(=O)(O)C(F)(F)C(F)(F)OC(F)(F)C(F)(F)F | inactive | 
39 | CCCCCCCCCCCCS | inactive | 
